ELG1 DNA repair: ELG1-dependent DNA repair inhibition; HEK293T ELG1-luciferase reporter, luminescence, 16 h; DNA damage induced by 5-fluorouridine; Potency, µM (titrated, usually from 46.1 µM), inactives show top-dose activity change, negative = inhibition, actives largely listed as inhibitors; hit rate 2.3% among 330,000; further: potency means the concentration at half of the fitted maximal effect; nearly all actives have a fitted effect of over 55% in size
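Cells (2,000 per well) received 5-fluorouridine plus test compound or DMSO and were incubated 16 hr at 37 °C, 5% CO2. Luciferase activity was read by luminescence 30 min after ONE-Glo addition; signal suppression marked inhibition of damage-induced ELG1 function.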
Giardia kill: kills Giardia lamblia | Giardia lamblia trophozoite viability | activity change, % at 7.66 µM, hits read low | hit rate 0.15% among 340,000 | AID 540267; in the data active means activity change below about -80%; inconclusive means between about -30% and that limit;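 further: parasites exposed to compound for two days anaerobically before the ATP read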
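Luminescence from cellular ATP indicates surviving trophozoites (100 cells/well) following 48 hrs anaerobic compound treatment at 37 deg C; signal develops 15-30 min at room temperature.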
Coupling enz: inhibits coupling enzyme system, counter-screen for aldolase hits; coupling enzyme system counterscreen, AmpLite Red fluorescence; activity change, negative = inhibition, % at 58.2 µM, hits read low; hit rate 0.67% among 290,000; in the data active means activity change below about -30%
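Counterscreen lacking aldolase: glyceraldehyde-3-phosphate coupling-enzyme reagent preincubated 10 min at RT with compound (at 57.5 uM final), then substrate/coupling system with AmpLite Red added; fluorescence read at 525/598 nm after 20 min RT.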
Sfp inh: blocks B. subtilis Sfp PPTase activity; Potency, µM, inactives show largest response in the series, negative = inhibition, most hits filed as inhibitors; Biochemical Sfp PPTase activity, qHTS; Q9F4F7; hit rate 3.5% among 310,000;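 further: the enzyme is Sfp with the accession as filed and its product quenches rhodamine fluorescence; potency means the concentration at half of the fitted maximal effect; 0% = enzyme reaction without inhibitor and -100% = no enzyme wells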
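After 15 min at room temperature with compound, 15 nM Sfp received 5 uM rhodamine-CoA plus 12.5 uM BHQ-2-ybbR (50 mM Hepes pH 7.6, 10 mM MgCl2). Rate came from the fluorescence difference over 30 min, ex 525/em 598 nm.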
* marks the source's active call; other numbers are inactive results; ? = inconclusive; . = not tested or not shown; ! = not active in a repeat. This is a sample that favours compounds with a hit; in the whole collection about 5.5% have one here. Unless noted, the call rests on the fitted dose curve; in most records, active means well fitted curve in the direction sought with a large enough effect; inconclusive means small, poorly fitted or top-dose-only effect, or another doubt; inactive means no such curve, though single readings can be large; an effect the other way counts as inactive or inconclusive. Unless noted, on the % scale 0 is the no-effect control and ±100 the full control effect.

SMILES | ELG1 DNA repair | Giardia kill | Coupling enz | Sfp inh
Nc1ccc2oc(CCc3ccccc3)nc2c1 | ? | -5.0 | -34.7* | -28.0%
Nc1[nH]nc2ncc3cc4ccccc4nc3c12 | -4.9% | 7.9 | -10.5 | 35.5µM*
Cc1ccc(-n2nnnc2SCc2nc3sc(C)c(C)c3c(=O)[nH]2)cc1 | -1.3% | 9.9 | 1.0 | -3.6%
CCOc1ccc(NC(=O)C2CCCCN2S(=O)(=O)c2ccccc2)cc1 (stereo not given) | -11.2% | -7.7 | 1.7 | 10.3%
O=C(Nc1ccc(Cl)cc1)Nc1cc([N+](=O)[O-])ccc1F | 13µM* | 18.3 | -1.1 | -6.1%
CCCCn1c(SCC(=O)NCc2ccco2)nc2ccccc2c1=O | -3.5% | -5.1 | 1.0 | 8.6%
Cc1ccc(NC(=O)CSc2ccccc2)cc1S(=O)(=O)N1CCOCC1 | -8.8% | -9.7 | . | .
COc1ccccc1Nc1nc2c(s1)CCC2 | ? | 9.4 | -0.4 | 39.8µM*
COC(=O)C1=C(C(=O)OC)[C@@H]2Nc3ccccc3[C@@]23C[C@@H](C(=O)OC)N(S(=O)(=O)c2ccc(C)cc2)C3=N1 | . | . | 2.8 | 4.0%
CCOC(=O)C1=C(c2ccccc2)NC(=O)NC1c1cc(Cl)c(O)c(OC)c1 (stereo not given) | -6.1% | -25.9 | 2.5 | -4.3%
CC(=O)c1c(C)[nH]c(C(=O)N2CCN(c3cc(Cl)ccc3C)CC2)c1C | 3.66µM* | -14.9 | 2.6 | 1.9%
CN1CCc2c(n(CC(O)CN3C(=O)c4ccccc4S3(=O)=O)c3ccccc23)C1=O (stereo not given) | 14.6µM* | -14.7 | -0.3 | 8.5%
COc1cccc(N=Nc2ccc(O)c3ncccc23)c1 | ? | -2.1 | -4.4 | 12.3%
Cn1cccc1C(=O)N1CCC2(CC1)CN(C(=O)Nc1ccccc1)C2 | . | . | 2.7 | -3.8%
CC(C)Cc1nnc(NC(=O)CN2C(=O)c3ccccc3C2=O)s1 | 5.7% | -16.8 | -0.5 | 22.4µM*
Cc1ccc2sc(C)[n+](CCC(C)S(=O)(=O)[O-])c2c1 (stereo not given) | 17.7% | 21.0 | 2.2 | 39.8µM*
CC1CCN(C(=O)CN2C(=O)C(=O)N(C(C)C)C2=O)c2ccccc2S1 (stereo not given) | ? | 15.7 | . | .
CN(C)c1ccc(/C=C(\NC(=O)c2ccccc2)C(=O)NCCN2CCOCC2)cc1 | -5.5% | 8.4 | 2.0 | 12.1%
O.O.O.O.O.O.O.O=S(=O)([O-])[O-].[Co+2] | . | . | . | 79.4µM*
O=C(NNC(=O)c1ccc(NC(=O)c2ccccc2)cc1)c1ccc(F)cc1 | 3.8% | -14.1 | 0.0 | 11.8%
O=c1cc(O)n(-c2ccccc2F)c(=S)[nH]1 | 3.5% | -2.6 | -1.4 | 50.1µM*
CCOc1ncccc1C(=O)Nc1cc(S(=O)(=O)N(CC)CC)ccc1N1CCOCC1 | 5.17µM* | 48.9 | . | .
COc1cc(/C=C/C(=O)O)ccc1O | . | -1.1 | 0.6 | 5.9%
CCCCN(C)CCC(=O)Nc1ccc2c(c1)CCC2 | 14.6µM* | -25.3 | 3.1 | 6.9%
CC(C)Sc1nc2c(c(=O)[nH]c(=O)n2C)n1CC(O)COc1ccccc1 (stereo not given) | ? | -29.3 | -1.1 | ?
SMILES | ELG1 DNA repair | Giardia kill | Coupling enz | Sfp inh
CCc1ccc(-n2nc3cc(C)c(N)cc3n2)cc1 | ? | -10.8 | -5.4 | 56.2µM*
COc1ccc(-n2c(N)c(C(=O)NCc3ccco3)c3nc4ccccc4nc32)c(OC)c1 | -24.7% | 5.2 | -8.3 | ?
Cc1sc2ccc3sccc3c2[n+]1C | ? | -15.8 | -0.6 | 2.82µM*
O=c1/c(=C\c2cc([N+](=O)[O-])cc([N+](=O)[O-])c2O)sc2nc3ccccc3n12 | -15.6% | 10.1 | -31.9* | 22.4µM*
Cc1ccc(NC(=O)Nc2cccs2)nc1 | ? | -0.3 | -1.6 | ?
CCn1c(O)c(/C=N/N=C/c2ccccc2)c2ccc(C3=NNC(=O)CC3)cc21 | 25.9µM* | -2.3 | 1.9 | ?
NC(=S)NN=C1C2CC3CC(C2)CC1C3 | -0.3% | -13.2 | -0.6 | 31.6µM*
CC1CN(C2CCN(S(=O)(=O)c3ccccc3)CC2)CC(C)O1 (stereo not given) | 2.2% | 0.9 | -2.2 | 79.4µM*
Cc1c(NC(=O)c2cccc(NC(=O)COc3cccc(Br)c3)c2)c(=O)n(-c2ccccc2)n1C | 23.1µM* | 24.8 | . | .
COc1ccc(C=C2c3ccccc3C(=O)c3ccccc32)c(OC)c1 | 23.1µM* | . | 0.3 | -4.9%
Cc1nc(SCC(=O)NCc2ccco2)nc(C)c1C | -1.7% | 5.3 | 1.0 | 50.1µM*
Cc1cccc(-c2noc(-c3ccccc3C(=O)NCc3ccco3)n2)c1 | -1.0% | 7.4 | -5.1 | 39.8µM*
